# Laboratory results reported in the supplement of paper PMC6555819.
# System: VDR:RXRa (NR concentration 270 nM, RXRa partner concentration 90 nM)
# Test: PBM binding z-score (relative to random genomic background probes); higher = stronger binding; sequences stand for … in GC…GCGATTGACAGCGTAGAATGAAGG
# Experimental: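 Protein-binding microarray (Agilent 4x180K custom design, double-stranded 60-nt probes: 5' GC cap, 34-nt variable region, 24-nt constant primer region; full probe sequence given). Purified or IVT nuclear receptor:RXRα heterodimers (3:1 NR:RXRα, mostly 270:90 nM) or homodimers were incubated for 1 h in PBS with 2% milk and no ligand, then detected with Alexa488 antibodies. Fluorescence from o1-orientation probes (~5 replicates averaged) was converted to z-scores against 500 random hg19 background probes. Variable regions are seed direct-repeat (DR0–DR5) sites, all their single-nucleotide variants and half-site ablations.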
row,Sequence,PBM binding z-score
1,GCTAGCGGGCCATTTGGGTCACTCAATGACGGGC,0.753
2,CAGCCTAGGTCAGGGGCAGTATAGGAGGAACGTT,0.806
3,CGTTACGGGTCACTGACAGGTTATAGCATTTGGA,3.87
4,ATAATGAGGTTATACGTAGATCAGGGAAGAAAGT,1.95
5,ATATGTATGTTAAGGGTCATTCAGGTTGGTTCGC,5.25
6,CTACCAAGGTGAACAAGGTCGTTAATTACTATTC,6.04
7,CCTATTAGTGGACCATAAGGGCAACCGAAGCTCG,0.134
8,ACAGACAGGTGAGTGAAGGTAACTAAGCTGGACG,-0.372
9,AACGAAAGGTCGAGGTGAGTATAGAGAAAGGGAA,2.85
10,CCTATCAGTTGACCATAAGGGCAACCGAAGCTCG,0.912
11,CCTGCCAGGTCAATGGTCAGCTAAAGCAGCTCGC,1.5
12,CGTCCAAGGTCAATGCTAGTTCAGTGAAAGCATT,4.84
13,GCACGGAGGACAAGGTCAGAGCTTTGTCCGTAGA,1.34
14,CCTCGGAGGACAACAGGAGGTCAGATCTGCCAGA,1.72
15,TCGAGTAGGTTACCAATGGGGCATTTAGCTTTCT,0.185
16,ACAGATAGGTGAGTGAAGGTAACTCAGCTGGACG,-0.335
17,GCGAGTTGGTCAGTAAAAGGTCACACACCGGTCG,4.33
18,TCTCGGAGGATACGAAGGTCAGAGCTTTCCAGAG,0.765
19,TTAGCAAGGTGAAGGTCGTTGATCCCTCTGTAGA,0.964
20,CGTCCAAGGTGAAGGTCAGTGAAAGAGACTCGAA,0.859

row,Sequence,PBM binding z-score
1,GCAGACAGGTGAAACGCAGGGAACTCAGGGTGGC,-0.604
2,TCTGGCAGGCCAGAGGGTCACTCAAGAGGTACGG,1.5
3,TTACCAAGGTGAAAGGTCGTTGACGCACGCCTTG,3.29
4,CCTTACGGGTCAATCCAGGTTATAGCATCGGAGT,4.64
5,CGAACGTGGGCATGAGTTGATAGCAAATGCCGAT,-0.7
6,ATATTTAGGTTACATCCGGGTCATTCAGGCTATG,4.13
7,ATCTCTAGGTAGGACTCAGTTCAGTGAAGAACGC,0.756
8,ATCGAAAGGTCGAGGTGCGTATAGAGAAAGGGAA,2.16
9,TCTTGTAGATCAGCAGGTTAGGAAAGCTGGCCAA,0.153
10,TCTAGTTGGTCACGGAGGTCACACTCGACGGGTA,5.86
11,GGAACGAGCGCAAGTTGATAGCAGAGTTTGATGG,-0.693
12,CTCGAAAGGACGTGCTCAGGTGAGTATACCAAAC,-0.251
13,CTCGAAAGGTCGTGCTCAGGAGAGTATACCAAAC,2.92
14,TCTGCTCGGTCAGTTGGTCAGCTAACGAGCTGCC,-0.549
15,CCTGCTAGGTTATGGTCAGCTAATCTACAGTATG,-0.216
16,CAAACTAGGTCAAAGGTCCAAGTCGAGCCAACCA,3.41
17,AGAATGAGGTTACCATAGATCAGGGAAACGCTTG,0.941
18,CCTATTAGTTGACCATAAGGGTAACCGAAGCTCG,0.776
19,TAGCCTAGGTCATCGGCCAGTATACCACGCGAAC,2.15
20,TTACCAAGGTGAGGTGAGGTCGTTGATCCAACTC,4.3
